Source: PubChem BioAssay
Records with an inconclusive call do not appear. Activity calls are given as the source filed them.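 How the source made its calls, unless noted: active means cell viability at or below a set limit in both duplicate runs, the limit being the all-compound median minus 4 SD (cut at about 23% in these data, passing the limit was not always enough); inconclusive means no clear call, values can overlap the other calls; inactive means the rest.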

Experiments:
[1] = Her2 expression decrease, cell viability multiplex – SKBR3 breast tumor cells, AlphaScreen, ATP viability, primary screen (AID 461;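 active means Her2 level under about 52% in both replicate screens, with viability over 70% of control, limit read from the data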;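 on Her2 level: lower value means less Her2 protein in the cells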;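 on viability: percent of carrier control wells set as 100% viability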); details: SKBR3 Her2 protein level, 18-24 h, measured here: SKBR3 viability, ATP luminescence, at 10 µM
[2] = target: Receptor tyrosine-protein kinase erbB-2 (Homo sapiens) (UniProt P04626); assay: as above; details: 18-24 h, at 10 µM, stronger effect = lower value
Receptor tyrosine-protein kinase erbB-2 (Homo sapiens), sequence (P04626 whole entry, looked up): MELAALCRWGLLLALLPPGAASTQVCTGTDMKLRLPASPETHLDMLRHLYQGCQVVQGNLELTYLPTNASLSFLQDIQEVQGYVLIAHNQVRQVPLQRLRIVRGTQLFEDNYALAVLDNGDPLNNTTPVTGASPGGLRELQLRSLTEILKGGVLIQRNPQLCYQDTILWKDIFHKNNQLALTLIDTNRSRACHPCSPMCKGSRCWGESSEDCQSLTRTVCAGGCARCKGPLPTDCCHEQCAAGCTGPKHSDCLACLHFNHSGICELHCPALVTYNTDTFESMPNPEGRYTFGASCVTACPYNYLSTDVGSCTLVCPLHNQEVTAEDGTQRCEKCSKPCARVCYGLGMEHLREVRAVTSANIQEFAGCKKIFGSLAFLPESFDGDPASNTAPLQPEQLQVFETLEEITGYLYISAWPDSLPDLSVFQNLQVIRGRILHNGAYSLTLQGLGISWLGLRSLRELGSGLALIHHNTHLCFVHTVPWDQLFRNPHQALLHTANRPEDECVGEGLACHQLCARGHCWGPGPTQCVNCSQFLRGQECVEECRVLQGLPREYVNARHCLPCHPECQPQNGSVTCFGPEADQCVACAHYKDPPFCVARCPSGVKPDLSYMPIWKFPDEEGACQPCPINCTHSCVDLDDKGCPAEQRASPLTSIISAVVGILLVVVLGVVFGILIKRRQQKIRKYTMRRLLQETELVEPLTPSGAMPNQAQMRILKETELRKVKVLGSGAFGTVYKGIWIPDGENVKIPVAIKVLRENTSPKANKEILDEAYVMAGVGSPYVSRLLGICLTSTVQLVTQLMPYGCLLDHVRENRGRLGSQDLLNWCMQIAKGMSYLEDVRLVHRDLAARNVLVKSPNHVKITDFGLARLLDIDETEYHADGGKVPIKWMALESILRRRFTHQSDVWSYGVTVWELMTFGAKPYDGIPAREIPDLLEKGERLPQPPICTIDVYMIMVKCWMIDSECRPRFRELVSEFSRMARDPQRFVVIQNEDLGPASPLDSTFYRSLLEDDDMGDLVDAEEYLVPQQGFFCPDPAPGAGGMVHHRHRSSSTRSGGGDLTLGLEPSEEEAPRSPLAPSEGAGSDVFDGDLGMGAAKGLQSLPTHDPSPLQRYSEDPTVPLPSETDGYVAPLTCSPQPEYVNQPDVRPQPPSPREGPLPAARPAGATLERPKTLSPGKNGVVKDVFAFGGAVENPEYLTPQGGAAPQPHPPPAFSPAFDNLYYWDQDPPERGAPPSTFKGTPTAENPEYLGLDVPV

[3] = reduced viability of SK-BR-3 breast cancer cells – cell-based, 24 h, human, pilot screen (AID 572;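 active means viability at or below 10% of carrier control in both of two separate runs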;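 further: compound exposure lasted between 18 and 24 h rather than exactly 24 h; 100% = carrier-treated control wells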); details: SK-BR-3 viability, CellTiter-Glo luminescence, at 10 µM, stronger effect = lower value
[4] = HUVEC growth inhibition – cell-based, human, primary screen (AID 575;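 active means viability at or below 30% in both replicate assays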;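 further: 100% = median of untreated cell wells with 0.1% DMSO on each plate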); details: HUVEC proliferation, CellTiter-Glo luminescence, 72 h; at 10 µM; stronger effect = lower value
[5] = H69AR cell proliferation blockers – human, duplicate replicates, primary screen (AID 580;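 active means viability at or under a set limit in both replicates, limit being median viability minus 3 SD, cut at about 48% in these data, passing the limit was not always enough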;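 further: 100% = mean luminescence of untreated wells and 0% = no signal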); details: H69AR lung tumor cells viability, ATP luminescence, 72 h; at 10 µM; stronger effect = lower value
[6] = MRP1 drug-resistance reversers in H69AR cells – cell-based, doxorubicin co-treatment, pilot screen (AID 601;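 active means viability loss from added drug above about 55%, and viability with drug at most 40%, in both replicates, limit read from the data, passing the limit was not always enough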); details: CellTiter-Glo, 72 h, at 10 µM; for differential viability (reversal): stronger effect = higher value
[7] = yeast transport mutant growth inhibition pilot in 384-well plates, post-Golgi transport modulator project (AID 636; in the data active means inhibition above about 31%); details: absorbance 615 nm, about 18 h, stronger effect = higher value
[8] = growth suppression of yeast trafficking mutant, preliminary HTS, modulators of trafficking downstream of Golgi apparatus project, 1536-format plate, OD 615 nm (AID 637; in the data active means inhibition above about 30%); details: yeast transport mutant growth, absorbance 615 nm, 18 h; stronger effect = higher value
[9] = S. cerevisiae growth inhibition in permissive medium (OD615), pilot counter-assay for S. cerevisiae lifespan shortening project, permissive growth control (AID 705;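 active means growth inhibition above 25% in both replicates, a cutoff set 3 SD above the mean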); details: OD615, 24 h, at 10 µM, stronger effect = higher value
[10] = S. cerevisiae growth inhibition in restrictive medium, OD615, pilot screen, restrictive growth control, yeast lifespan reduction project (AID 706;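 active means growth inhibition above a set limit, 3 SD over mean compound inhibition, in both replicates, cut at about 43% in these data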;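 further: modified DeaD lifespan yeast strain shifted to restrictive glucose medium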); details: OD615, 48 h, at 10 µM, stronger effect = higher value
[11] = doxorubicin toxicity protection in MRP-1 cells – H69AR cells, CellTiter-Glo, duplicate, MRP-1 activator project, pilot screen (AID 807;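 active means viability increase at or above a cutoff of the median across tested compounds plus 3 SD, cut at about 8.5% in these data, passing the limit was not always enough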;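 further: compound pretreatment 18-22 h then 72 h combined with doxorubicin; 0% = doxorubicin alone and 100% = vehicle without doxorubicin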); details: H69AR viability with doxorubicin, CellTiter-Glo luminescence; at 10 µM; stronger effect = higher value
[12] = viability of HCT116 without oncogenic beta-catenin – human colon tumor cells, pilot screen (AID 823); details: HCT116 beta-catenin knockout viability, CellTiter-Glo, 60 h; at 10 µM; stronger effect = lower value;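 further: 0% = wells killed by 20 µM Hyamine and 100% = untreated DMSO cell wells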
[13] = viability of PTEN-null HCT116 cells – cell-based, HCT116 clonal line, CellTiter-Glo, pilot screen (AID 824;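 active means viability at or below 27.92% in each of two runs, the all-compound median minus 4 SD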;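 further: 0% = 20 µM Hyamine control and 100% = vehicle cell control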); details: HCT116 PTEN-deleted viability, 60 h, at 10 µM, stronger effect = lower value
[14] = RAM pathway blockade in budding yeast – dse1pr::URA3 reporter, 5-FOA selection, pilot screen (AID 869;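 active means inhibition over a set limit, the all-compound mean plus 3 SD, in both replicate runs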;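 further: 0% = DMSO wells with no growth and 100% = 10 µM 1-NA-PP1 with full growth; RAM network block rescues cells from 5-FOA so hits raise OD615 growth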); details: S. cerevisiae dse1pr::URA3 5-FOA growth, OD615, 2 d; at 10 µM; stronger effect = higher value; strain carries analog-sensitive mutant Cbk1 kinase
[15] = RAM signaling pathway blockade in yeast – S. cerevisiae, Pdr1DBD-CYC8 efflux-inhibited sensitized strain, primary screen (AID 1298;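 active means RAM network inhibition above 8.4% in each of two replicates, 3 SD over the compound average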;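 further: 0% = DMSO untreated cells without growth and 100% = 10 µM 1-NA-PP1 full growth; higher means more yeast growth rescued from 5-FOA killing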); details: S. cerevisiae cbk1-as DSE1-URA3 strain, 5-FOA growth OD615, 2 d; at 50 µM; stronger effect = higher value
[16] = H69AR cells + 2 uM doxorubicin, measured here: viability with 2 uM doxorubicin, stronger effect = lower value
[17] = H69AR cells, compound alone cytotoxicity

COc1ccc(CCNC(=O)c2cnn3ccccc23)c(OC)c1OC
inactive: Her2 level [2] 98.5% | viability [3] 92.5% | viability [4] 78.8% | viability [5] 96.5% | differential viability (reversal) ([6]; H69AR cells + 2 uM doxorubicin) -0.525% | inhibition [7] -5.6% | inhibition [8] -2.67% | growth inhibition [9] -9.7% | growth inhibition [10] -2.3% | viability increase [11] -1.15% | viability [12] 101% | viability [13] 87.8% | inhibition [14] 1.33% | RAM network inhibition [15] 3.06%
97%: viability [6, 16]
92.5%: viability [1]
96.5%: viability [6, 17]

CCN(CC)C(=O)COC(=O)c1ccc(O)cc1
90.5%: viability [1]
91.2%: viability [6, 17]
inactive: Her2 level [2] 102% | viability [3] 90.5% | viability [4] 103% | viability [5] 91.2% | differential viability (reversal) ([6]; H69AR cells + 2 uM doxorubicin) -5.45% | inhibition [7] 1.73% | inhibition [8] -5.97% | growth inhibition [9] -6.88% | growth inhibition [10] -17.4% | viability increase [11] 0.25% | viability [12] 95.6% | viability [13] 101% | inhibition [14] 1.32% | RAM network inhibition [15] -0.27%
96.7%: viability [6, 16]

c1ccc(N2CCN(Cc3cn4cccnc4n3)CC2)cc1
97.6%: viability [6, 17]
inactive: Her2 level [2] 94% | viability [3] 98% | viability [4] 97.2% | viability [5] 97.6% | differential viability (reversal) ([6]; H69AR cells + 2 uM doxorubicin) 3.72% | inhibition [7] -2% | inhibition [8] -6.07% | growth inhibition [9] -10.3% | growth inhibition [10] -6.25% | viability increase [11] 1.38% | viability [12] 98% | viability [13] 95.1% | inhibition [14] 0.465% | RAM network inhibition [15] 6.85%
93.9%: viability [6, 16]
98%: viability [1]

COc1ccc(-n2c(Cc3cccn3C)nnc2SCC(N)=O)cc1
94.8%: viability [6, 16]
94.5%: viability [1]
inactive: Her2 level [2] 95% | viability [3] 94.5% | viability [4] 112% | viability [5] 97.5% | differential viability (reversal) ([6]; H69AR cells + 2 uM doxorubicin) 2.7% | inhibition [7] 0.64% | inhibition [8] -3.5% | growth inhibition [9] 8.68% | growth inhibition [10] 5.57% | viability increase [11] -2.07% | viability [12] 97.6% | viability [13] 94.4% | inhibition [14] 1.42% | RAM network inhibition [15] 0.63%
97.5%: viability [6, 17]

CC1Cc2nc(SCC(N)=O)n(Cc3ccccc3)c(=O)c2S1 (stereo not drawn)
79.6%: viability [6, 16]
inactive: Her2 level [2] 100% | viability [3] 88.5% | viability [4] 93.7% | viability [5] 88.3% | differential viability (reversal) ([6]; H69AR cells + 2 uM doxorubicin) 8.68% | inhibition [7] -3.6% | inhibition [8] -4.67% | growth inhibition [9] -18.9% | growth inhibition [10] -26.3% | viability increase [11] -1.84% | viability [12] 95.3% | viability [13] 90.9% | inhibition [14] 1.32% | RAM network inhibition [15] 1.84%
88.5%: viability [1]
88.3%: viability [6, 17]

Cn1cc(C2NC(=O)c3c(sc4c3CCCC4)N2)c2ccccc21 (stereo not drawn)
64.9%: viability [6, 17]
60.4%: viability [6, 16]
inactive: Her2 level [2] 78.5% | viability [3] 99% | viability [4] 61.9% | viability [5] 64.9% | differential viability (reversal) ([6]; H69AR cells + 2 uM doxorubicin) 4.49% | inhibition [7] 1.6% | inhibition [8] 5.17% | growth inhibition [9] -6.96% | growth inhibition [10] 2.46% | viability increase [11] -2.92% | viability [12] 101% | viability [13] 90.8% | inhibition [14] 0.64% | RAM network inhibition [15] 2.82%
99%: viability [1]

CCOC(=O)C(C(=O)OCC)C(C)C#CCN1CCCCC1 (stereo not drawn)
91.5%: viability [1]
90.4%: viability [6, 17]
89.2%: viability [6, 16]
inactive: Her2 level [2] 116% | viability [3] 91.5% | viability [4] 87.2% | viability [5] 90.4% | differential viability (reversal) ([6]; H69AR cells + 2 uM doxorubicin) 1.13% | inhibition [7] -3.08% | inhibition [8] -5.5% | growth inhibition [9] -2.21% | growth inhibition [10] -1.49% | viability increase [11] -2.18% | viability [12] 93.9% | viability [13] 97% | inhibition [14] -0.12% | RAM network inhibition [15] 7.5%

COCCCN(C)C1CCN(C(=O)Nc2ccc(F)cc2)CC1
inactive: Her2 level [2] 124% | viability [3] 106% | viability [4] 109% | viability [5] 89% | differential viability (reversal) ([6]; H69AR cells + 2 uM doxorubicin) -5.42% | inhibition [7] -3.47% | inhibition [8] -1.5% | growth inhibition [9] -6.78% | growth inhibition [10] 3.39% | viability increase [11] 0.68% | viability [12] 103% | viability [13] 105% | inhibition [14] 0.185% | RAM network inhibition [15] 8.93%
89%: viability [6, 17]
106%: viability [1]
94.4%: viability [6, 16]

Cc1cc(C)n2nc(S(=O)(=O)N(C)c3ccccc3)nc2n1
93.9%: viability [6, 16]
103%: viability [1]
inactive: Her2 level [2] 102% | viability [3] 103% | viability [4] 88.2% | viability [5] 94.5% | differential viability (reversal) ([6]; H69AR cells + 2 uM doxorubicin) 0.67% | inhibition [7] -5.6% | inhibition [8] 4.17% | growth inhibition [9] -16.1% | growth inhibition [10] -13.7% | viability increase [11] -1.5% | viability [12] 104% | viability [13] 98.1% | inhibition [14] 3.53% | RAM network inhibition [15] 1.62%
94.5%: viability [6, 17]
